Screening data as filed in PubChem.
In the library only some 0.44% were active in any assay of this set; here they are far more common.
RmlC RmlD mix = inhibitors of RmlC and RmlD coupled enzymes; inhibition, % at 5.5 µM; 110,000 tested, 0.39% active; AID 1532; RmlC/RmlD coupled enzyme inhibition, 384-well mixture HTS; in the data active = inhibition above about 30%, passing the limit was not always enough
YopH inh = YopH (Yersinia) phosphatase inhibition; fluorescence Ex485/Em525; inhibition, % (concentration not given with the values); 140,000 tested, 0.16% active; in the data active = inhibition above about 50%
An asterisk follows results filed as active.

`COC(=O)/C=C1\N/C(=N\c2nc(C)cc(C)n2)N(c2ccc(C)c(C)c2)C1=O` gave YopH inh -17.
Screening Cc1ccc(Nc2nc(N)c([N+](=O)[O-])c(NCc3ccco3)n2)cc1C returned YopH inh -20.
COCCCn1c(=N)c(C(=O)NCC2CCCO2)cc2c(=O)n3cccc(C)c3nc21 (centres undefined) was read as YopH inh -25.
Screening COc1cc(-c2nc3cnccn3c2Nc2ccccc2)ccc1O returned RmlC RmlD mix 40* and YopH inh -3.
For O=C(O)CCC(=O)Nc1ccc(Sc2ccc([N+](=O)[O-])cc2)cc1 the results were YopH inh -34.
For CCOC(=O)c1c(C)oc2c1c(C=NCc1ccccn1)c(O)c1ccccc12 the results were YopH inh 57*.
For CCCCn1c(NC(=O)c2ccccc2)c(C#N)c2nc3ccccc3nc21 the results were YopH inh 60*.
`O=C(COC(=O)c1ccccc1Cl)NC(=O)NCc1ccccc1` gave YopH inh -20.
For CNC1=C(N(C(C)=O)c2ccc(Br)cc2)C(=O)c2ccccc2C1=O the results were YopH inh 84*.
`COc1ccccc1NS(=O)(=O)c1cc(Cl)ccc1OC` gave RmlC RmlD mix -9 and YopH inh -20.
For CCO/C=C1/C(=O)N(Cc2ccccc2)C(=O)c2ccccc21 the results were YopH inh 101*.
Screening CCOC(=O)c1cc2c(=O)n3cccc(C)c3nc2n(C)c1=N returned YopH inh -38.
For O=C1CC(N(O)c2ccccc2)C(=O)N1Cc1ccccc1 (centres undefined) the results were RmlC RmlD mix 5 and YopH inh 57*.
COc1ccc(C(=O)Nc2sc3c(c2C(=O)NCc2ccco2)CCCC3)cc1OC was read as RmlC RmlD mix 146* and YopH inh 2.
`CCCCn1c(=O)c(C(=O)c2ccccc2)nc2ccccc21` gave RmlC RmlD mix 2 and YopH inh -16.
`COc1cccc(OCCc2c(C)n[nH]c2C)c1` gave RmlC RmlD mix 9 and YopH inh -20.
`Cc1ccc(C)c(NC(=O)C(Sc2nnc(-c3cccs3)o2)c2ccccc2)c1` (centres undefined) gave YopH inh -5.
Screening Cc1nc(-c2ccc(Br)cc2)ccc1C(=O)O returned YopH inh -14.
`Cc1cc(C)c2c(n1)sc1c(-c3ccccc3)c(C#N)c(N)nc12` gave YopH inh -27.
Cc1cccn2c(=O)c3cc(C(=O)NCCN4CCOCC4)c(=N)n(CCc4ccccc4)c3nc12 was read as YopH inh -28.
O=C(NC(=S)N1CCN(C(c2ccccc2)c2ccccc2)CC1)c1ccc(S(=O)(=O)N2CCOCC2)cc1 was read as YopH inh -21.
`O=C(Nc1ccc(NC(=S)NC(=O)C(c2ccccc2)c2ccccc2)cc1)c1ccccc1` gave RmlC RmlD mix 13 and YopH inh -36.
`COC(=O)c1ccc(NC(c2ccc(Cl)cc2)P(=O)(OC)OC)cc1` (centres undefined) gave YopH inh -29.
For Cc1c(Cl)c([N+](=O)[O-])nn1CC(=O)NC12CC3CC(CC(C3)C1)C2 the results were RmlC RmlD mix -9 and YopH inh -18.
`C=CCn1c(=N)c(C(=O)NCCCOC)cc2c(=O)n3cccc(C)c3nc21` gave RmlC RmlD mix 50* and YopH inh -28.
`O=C(NC(C(=O)O)c1ccccc1)c1ccc(S(=O)(=O)N2CCOCC2)cc1` (centres undefined) gave RmlC RmlD mix -31 and YopH inh 50*.
O=c1c2ccccc2nc(N2CCCC2)n1-c1ccccc1 was read as RmlC RmlD mix 13 and YopH inh 4.
CC(NC(=O)/C(C#N)=C1\N=C(NC(=O)c2cccs2)c2ccccc21)c1ccccc1 (centres undefined) was read as YopH inh -18.
CS(=O)(=O)N(CCc1ccccc1)CC(=O)N1CCc2ccccc2C1 was read as RmlC RmlD mix 7 and YopH inh -22.
For O=C1C(=O)c2ccccc2-c2ccccc21 the results were RmlC RmlD mix 13 and YopH inh 100*.
`COc1cc(C(=O)Nc2sc3c(c2C(=O)NCc2ccco2)CCCC3)cc(OC)c1OC` gave RmlC RmlD mix -13 and YopH inh -5.
`COc1ccc(CCNC(=O)C2CC(c3cc(C(F)(F)F)cc(C(F)(F)F)c3)=NO2)cc1` (centres undefined) gave RmlC RmlD mix -1.
Screening Cc1nn(C)c(C(=O)N2CCOCC2)c1Cl returned YopH inh -7.
Screening Cc1sc2nc(COC(=O)CNC(=O)c3ccc(C(C)(C)C)cc3)[nH]c(=O)c2c1C returned YopH inh -45.
Screening CN1C(=O)c2ccc(N(C)C)cc2C1=O returned RmlC RmlD mix -3 and YopH inh 14.
COc1ccccc1C(=O)NCCCN1CCCC1=O was read as RmlC RmlD mix -11 and YopH inh 3.
For COc1cccc(/C=N/NC(=O)c2cc3c(OC)cccc3[nH]2)c1OC the results were YopH inh -11.
O=C(c1cc(N2C(=O)C3C4CCC(C4)C3C2=O)ccc1Cl)N1CCN(c2ccccc2F)CC1 (centres undefined) was read as YopH inh -18.
`Cc1cccn2c(=O)c(C=Nc3ccccc3)c(NCCO)nc12` gave RmlC RmlD mix 37* and YopH inh -46.
Screening Cc1cc(C)c(NC(=O)COc2ccccc2C(=O)Nc2ccc3c(c2)oc2ccccc23)c(C)c1 returned RmlC RmlD mix active and YopH inh -13.
For Cc1ccc(CNC(=O)c2ccc3c(c2)S(=O)(=O)c2ccccc2C3=O)o1 the results were RmlC RmlD mix 9.
Screening COc1ccccc1N1C(C)=CC(=C(C#N)c2nc3ccccc3s2)C=C1C returned YopH inh 70*.
Screening Cc1noc(NS(=O)(=O)c2ccc(NC(=O)CCCOc3ccc(Cl)cc3Cl)cc2)c1C returned RmlC RmlD mix 5 and YopH inh 92*.
`CCc1nnc(NC(=O)CSc2nc3c(cc2C#N)CCCC3)s1` gave RmlC RmlD mix 37* and YopH inh -3.
Screening Cc1cc(=O)oc2cc(OCC(=O)OCC(=O)NCc3ccc4c(c3)OCO4)ccc12 returned RmlC RmlD mix 37* and YopH inh -17.
COC(=O)N(NC(=O)C(O)(CCC(C)C)CCC(C)C)c1ccccc1 was read as YopH inh 70*.
C=CCc1cccc2cc(C(=O)Nc3ccc(S(=O)(=O)Nc4nnc(CC)s4)cc3)c(=O)oc12 was read as YopH inh 75*.
Screening CCOC(=O)N1CCC(NC(=O)c2cnn3c(C(F)(F)F)cc(-c4cccc(OC)c4)nc23)CC1 returned RmlC RmlD mix 121*.
`CCOC(=O)c1c(C)oc2c1c(C=NCC1CCCO1)c(O)c1ccccc12` (centres undefined) gave YopH inh 44.
For c1c2c(cc3sc(N4CCCCC4)nc13)OCO2 the results were YopH inh -52.
CNC(=O)c1cc2cc(OC)ccc2oc1=O was read as RmlC RmlD mix 0 and YopH inh -13.
